In publication PMC6212790, “How bacterial xenogeneic silencer rok distinguishes foreign from self DNA in its resident genome”:
Over roughly 33,000 sequences, “e-score” has its median near -0.037; the highest 2% begin near 0.34. The list comes from a sample in which the highest values are over-represented; it also holds similar and randomly drawn sequences.

The sequences below were run against T1, GST-Rok (full length) (Bacillus subtilis subsp. subtilis str. …, UniProt O34857 1-191) (assay: protein binding microarray; Rok is a gene silencer of Bacillus subtilis; high values mean tight binding). Conditions: protein: recombinant; tags: GST (pTH5325, pDEST15-Magic modified); dsDNA, one strand shown.
T1 sequence: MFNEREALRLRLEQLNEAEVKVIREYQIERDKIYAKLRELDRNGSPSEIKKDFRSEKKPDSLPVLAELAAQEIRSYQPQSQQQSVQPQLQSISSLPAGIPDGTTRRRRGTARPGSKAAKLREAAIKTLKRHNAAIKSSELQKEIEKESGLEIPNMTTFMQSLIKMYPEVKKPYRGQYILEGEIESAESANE
Summary of the method: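 Every oligonucleotide joins a 25-mer constant primer to a 35-mer variable part drawn from a de Bruijn sequence of order 10, so each non-palindromic 8-mer appears at least 32 times and each palindromic 8-mer 16 times. The preference for every 8-mer is reported as a unitless, rank-based enrichment score (E-score). This score spans 0.5 for the most favored 8-mer to −0.5 for the most disfavored.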
AGGTTCAT was tested, and the binding signal was -0.0409 E-score.
GCATATTA gave a binding signal of 0.242 E-score.
Work on ATTTTGTA yielded a binding signal of 0.232 E-score.
Work on TATCTAGA yielded a binding signal of 0.213 E-score.
ATCTACCA gave a binding signal of 0.48 E-score.
AGGCTTCG was tested, and the binding signal was -0.0947 E-score.
With ATAACTAA the binding signal was 0.26 E-score.
With ATCAGCAA the binding signal was -0.0224 E-score.
CTGTACAA showed a binding signal of 0.0838 E-score.
CACATCGC was tested, and the binding signal was -0.127 E-score.
CGTAGTAA showed a binding signal of 0.198 E-score.
AAAGCCTG gave a binding signal of -0.18 E-score.
In the case of GGTAATAA, the binding signal is reported as 0.313 E-score.
Work on CGTGACCA yielded a binding signal of -0.0921 E-score.
Work on AATAAGGC yielded a binding signal of -0.0153 E-score.
GGTACTAA gave a binding signal of 0.138 E-score.
AGTAGGTC was tested, and the binding signal was 0.069 E-score.
Work on TAAATACA yielded a binding signal of 0.333 E-score.
Work on AGATAGCG yielded a binding signal of 0.22 E-score.
Work on CCAGGAGC yielded a binding signal of -0.14 E-score.
Work on GGAAAATA yielded a binding signal of 0.37 E-score.
For CGCTATCA, the binding signal was 0.0965 E-score.
CATACCTA showed a binding signal of 0.334 E-score.
With AGTTACTG the binding signal was 0.207 E-score.
CCCTTTTA gave a binding signal of -0.102 E-score.
For CATCACAG, the binding signal was -0.0903 E-score.
AGGAATTC was tested, and the binding signal was -0.159 E-score.
CACATGTA was tested, and the binding signal was 0.284 E-score.
Work on AATATAAC yielded a binding signal of 0.193 E-score.
ACTATTAA gave a binding signal of 0.289 E-score.
ATATCTAG showed a binding signal of 0.346 E-score.
Sequence TAATTATA has a binding signal of 0.385 E-score.
With CCGATCCG the binding signal was -0.19 E-score.
ACTGGCGG gave a binding signal of -0.0567 E-score.
In the case of GTAGTACA, the binding signal is reported as 0.236 E-score.
For AACTAGTG, the binding signal was 0.39 E-score.
CGAAGAAA gave a binding signal of 0.195 E-score.
Sequence GGGTAGCA has a binding signal of -0.00107 E-score.
AACAGTAG showed a binding signal of 0.354 E-score.
In the case of ACATGCTA, the binding signal is reported as 0.365 E-score.
With TAATTCAA the binding signal was 0.105 E-score.
GCATGTCA was tested, and the binding signal was -0.0408 E-score.
Work on TACTAATA yielded a binding signal of 0.346 E-score.
ATAAACAA gave a binding signal of 0.0341 E-score.
Work on AGACTACT yielded a binding signal of 0.209 E-score.
ATACAAAC showed a binding signal of 0.354 E-score.
ATTGGTAA showed a binding signal of 0.265 E-score.
In the case of AGAGTAAT, the binding signal is reported as 0.197 E-score.
Sequence AAACAGGG has a binding signal of -0.0541 E-score.
Work on AGCACTAA yielded a binding signal of -0.126 E-score.
AGCATTAT gave a binding signal of 0.255 E-score.
For TAACTACA, the binding signal was 0.441 E-score.
Work on AAACATAT yielded a binding signal of 0.316 E-score.
For CGGGCAGC, the binding signal was -0.142 E-score.
In the case of TAGCCCAA, the binding signal is reported as -0.0264 E-score.
Work on CAATCTAA yielded a binding signal of 0.172 E-score.
In the case of AACTAGTC, the binding signal is reported as 0.206 E-score.
Work on CACATATA yielded a binding signal of 0.261 E-score.
For AACTAGCT, the binding signal was 0.317 E-score.
CTTACTAA gave a binding signal of 0.222 E-score.
In the case of AGGTTGAC, the binding signal is reported as -0.156 E-score.
With ATAGAGAT the binding signal was 0.0483 E-score.
CAATTTAC showed a binding signal of 0.288 E-score.
CCAGTAGA gave a binding signal of 0.166 E-score.
Sequence GTTAGGTA has a binding signal of 0.191 E-score.
GTTACGTA showed a binding signal of 0.169 E-score.
AAATAGAC showed a binding signal of 0.0132 E-score.
For ATATAAAG, the binding signal was 0.17 E-score.
For GTACCTAA, the binding signal was 0.132 E-score.
GCTAATTA gave a binding signal of 0.325 E-score.
TCTATAAA was tested, and the binding signal was 0.186 E-score.
AAACAGGA gave a binding signal of 0.00183 E-score.
CGAGTAGA was tested, and the binding signal was 0.0915 E-score.
ACTAGTGG gave a binding signal of 0.00757 E-score.
In the case of GATACTAC, the binding signal is reported as 0.278 E-score.
CACTACTC was tested, and the binding signal was 0.00906 E-score.
For CGGTAGTC, the binding signal was 0.173 E-score.
For AATATGTC, the binding signal was 0.106 E-score.
Work on CTAAACTC yielded a binding signal of 0.235 E-score.
CGGTAGTA was tested, and the binding signal was 0.342 E-score.
Work on ACTACAAT yielded a binding signal of 0.344 E-score.
Sequence CAGCTACA has a binding signal of 0.0906 E-score.
Sequence ATGCTATA has a binding signal of 0.339 E-score.
ATATAGAT showed a binding signal of 0.416 E-score.
ATAGATAT gave a binding signal of 0.374 E-score.
For AAACTACC, the binding signal was 0.475 E-score.
With ACTGGACG the binding signal was 0.057 E-score.
GTGACGGA showed a binding signal of -0.136 E-score.
